Sampled rows, rich in hits. Any-hit rate of the full collection: about 19%.
ELG1 repair inh – qHTS screen for small molecules that inhibit ELG1-dependent DNA repair in human embryonic kidney (HEK293T) cells expressing luciferase-tagged ELG1 | Potency, µM (series often up to 46.1 µM), inactives show at the highest dose activity change, negative = inhibition, hits mostly inhibitors | 2.3% of 330,000 active | HEK293T ELG1-luciferase reporter, luminescence, 16 h; DNA damage induced by 5-fluorouridine; note: potency is the fitted concentration of half-maximal effect; nearly all actives have a fitted effect of over 55% in size
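5-Fluorouridine DNA damage + compound/DMSO, 2,000 cells/well, 16 h, 37 °C/5% CO2. ONE-Glo, 30 min RT, luminescence. Readout = decrease in reporter signal.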
DT40 TDP1 CPT – qHTS for Inhibitors of human tyrosyl-DNA phosphodiesterase 1 (TDP1): qHTS in cells in presence of CPT; 12% of 420,000 active; chicken DT40 Tdp1-/-;hTDP1 cells + 20 nM CPT, ATP luminescence, 48 h; Potency, µM (titrated, usually from 46.2 µM), for the others: top-dose activity change, negative = growth inhibition, actives largely listed as inhibitors; note: potency is the fitted concentration of half-maximal effect; nearly all actives have a fitted effect of over 55% in size
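Chicken DT40 Tdp1-/- cells complemented with human TDP1, 400 cells/well, exposed to compounds plus 20 nM camptothecin for at least 48 h at 37 C; viability read as ATP content by CellTiter-Glo luminescence.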
DT40 TDP1 no CPT – qHTS for Inhibitors of human tyrosyl-DNA phosphodiesterase 1 (TDP1): qHTS in cells in absence of CPT; DT40 Tdp1-/- hTDP1 cells, no CPT, ATP luminescence, 48 h; Potency, µM (top dose mostly 46.2 µM), for inactives: top-dose activity change, negative = growth inhibition, usual class: inhibitors; 15% of 420,000 active; AID 686978, 2013; note: potency is the fitted concentration of half-maximal effect; nearly all actives have a fitted effect of over 55% in size
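Growth of hTDP1-complemented DT40 Tdp1-knockout cells is measured by ATP luminescence after at least 48 hr compound exposure at 37 °C, with DMSO substituting for the 20 nM CPT used in the parallel screen.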
HT1080-NT tox – qHTS for induction of synthetic lethality in tumor cells producing 2HG: qHTS for the HT-1080-NT fibrosarcoma cell line | HT-1080-NT fibrosarcoma viability, CellTiter-Glo ATP luminescence, 48 h | Potency, µM (doses to about 46.1 µM), for inactives: at the highest dose activity, negative = less viability, hits mostly cytotoxic | 1.6% of 360,000 active;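 note: NT is the 2HG producing partner of a matched IDH1 knockdown line; potency is the fitted concentration of half-maximal effect; 0% = DMSO-treated cells and -100% = media-only wells without cells; nearly all actives have a fitted effect of over 55% in size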
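Read-out is CellTiter-Glo luminescence after 10 minutes at room temperature, following 48 hours' compound treatment of HT-1080-NT cells (750 cells/well, RPMI, 5% FBS, 37 degrees C).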
HT1080 IDH1KD tx – qHTS for induction of synthetic lethality in tumor cells producing 2HG: qHTS for the HT-1080-IDH1KD cell line; 2% of 360,000 active; HT-1080 IDH1 knockdown viability, ATP luminescence, 48 h; Potency, µM (highest dose often 46.1 µM), without a hit: top-dose activity, negative = toxicity, hits mostly cytotoxic;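 note: potency is the fitted concentration of half-maximal effect; 0% = DMSO wells and -100% = cell-free medium wells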
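Knockdown cells (IDH1KD HT-1080) received compounds 2 h after plating at 750 cells/well and were kept 48 h at 37 °C in 5% FBS RPMI. A CellTiter-Glo luminescence read gave % activity for curve fitting.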
IL-1B inflam inh – qHTS for Inhibitors of Inflammasome Signaling: IL-1-beta AlphaLISA Primary Screen; 4.7% of 360,000 active; activity change, % at 57.5 µM; THP-1 LPS/ATP IL-1B secretion, AlphaLISA, 16 h; hits give low values; in the data active = activity change below about -50%; inconclusive = mostly about -30% to -49%
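THP-1 cells pretreated 1 hr with compounds (up to 57.5 uM final), then stimulated with LPS (250 ng/mL final) plus ATP (1.25 mM final); secreted IL-1B measured by AlphaLISA after 16 hr, decreased signal indicating inhibition.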
* marks the source's active call; other numbers are inactive results; u = inconclusive; x = no result shown. Unless noted, calls come from the whole dose curve; as a rule, active = well fitted curve in the direction sought with a large enough effect; inconclusive = small, poorly fitted or top-dose-only effect, or another doubt; inactive = no such curve, though single readings can be large; an effect the other way counts as inactive or inconclusive. Unless noted, % is set by controls: 0 for no effect and ±100 for the full control effect.

SMILES	ELG1 repair inh	DT40 TDP1 CPT	DT40 TDP1 no CPT	HT1080-NT tox	HT1080 IDH1KD tx	IL-1B inflam inh
CC(NCC(O)COC1CCC(C(C)(C)C)CC1)c1ccccc1 (stereo not drawn)	-6%	u	21µM*	-22%	-7%	-67*
N#Cc1cccc(NC(=O)CCc2ccc(S(=O)(=O)N3CCOCC3)cc2)c1	-13%	4%	-13%	-1%	0%	7
O=C(CCS(=O)(=O)c1nc(-c2cccs2)cc(C(F)(F)F)n1)Nc1ccc(OC(F)(F)F)cc1	x	u	-24%	x	x	x
COc1cccc(/C=N/NC(=O)C(=O)N/N=C/c2cccc(OC)c2O)c1O	u	1µM*	1.6µM*	-8%	6%	154
Cc1cnc(SCc2ccccn2)nc1C1CCCN(C(=O)c2cc3ccccc3oc2=O)C1 (stereo not drawn)	x	16µM*	21µM*	x	x	x
COC(=O)c1ccccc1NC(=O)CCC(=O)N1CC(C)Sc2ccccc21 (stereo not drawn)	x	16µM*	15µM*	x	x	x
CC(C)CC(=O)/C(=C/c1ccc(N(C)C)cc1)n1cncn1	7%	-7%	1%	u	11%	3
Cc1ccc(-c2nnn(CC(=O)N(Cc3ccco3)C(C(=O)NC3CCCC3)c3cccs3)n2)o1 (stereo not drawn)	14%	u	u	7%	12%	-9
COc1ccc(C=NNC(=S)NC23CC4CC(CC(C4)C2)C3)cc1OC	x	u	u	0%	-1%	-8
CC(C)(C)N(Cc1ccccc1)C(=O)c1ccc(Br)o1	u	u	u	8%	6%	-7
CCc1ccc(-c2cc(C)no2)cc1S(=O)(=O)N1CCN(c2cccc(Cl)c2)CC1	x	1µM*	0.65µM*	x	x	x
Cc1nc(NCCc2ccc(O)cc2)c2nnn(Cc3ccccc3)c2n1	-15%	u	15µM*	u	u	-28
CC(c1ccco1)N(C(=O)c1cccc(S(=O)(=O)N(C)C)c1)c1ccccn1 (stereo not drawn)	-18%	u	u	-1%	15%	27
Cc1noc(C)c1S(=O)(=O)N(Cc1ccccc1)C(C)C	-25%	16%	0%	0%	1%	23
C[C@H]1COC(=O)[C@H](Cc2ccc(F)cc2)C/C=C\C[C@@H](CC(=O)N(CCO)Cc2ccccc2)C(=O)N1	-17%	15µM*	21µM*	2%	0%	-6
COc1cccc(N2CCN(C(=O)CCCn3c(=O)[nH]c4ccc(Br)cc4c3=O)CC2)c1	x	21µM*	6.5µM*	x	x	x
CCOC(=O)c1ccc(S(=O)(=O)N2CCN(C/C=C/c3ccccc3)CC2)cc1	u	u	13µM*	-5%	-2%	1
O=C(CCCc1c[nH]c2ccccc12)Nc1ncccc1O	-18%	-6%	-1%	23%	14%	31
CC(C)c1c(C(=O)N/N=C/c2ccc(C(F)(F)F)cc2)nnn1-c1nonc1N	-30%	15µM*	13µM*	u	26µM*	18
COc1ccc(-c2nc(N)nc(C)c2-c2ccc(Cl)cc2)c(O)c1	-22%	-33%	-17%	-4%	-2%	37
Cc1cc2c(cc1C)C(=O)C(Br)=C(N)C2=O	x	26µM*	16µM*	-20%	-15%	-12
O=C(Nc1ccccc1N1CCOCC1)c1ccc(Br)o1	u	21µM*	23µM*	-8%	11%	-10
O=C1CC(c2ccccc2)CC(O)=C1C=Nc1ccccc1Cl (stereo not drawn)	-11%	u	-33%	-6%	-6%	7
CCCCCn1c(CNC(=O)c2ccc(F)cc2)nc2ccccc21	x	16µM*	21µM*	x	x	x
CC(C)c1ccc(NC2CCCN(C(=O)c3n[nH]c4c3CCC4)C2)cc1 (stereo not drawn)	u	18µM*	u	2%	-29%	u
SMILES	ELG1 repair inh	DT40 TDP1 CPT	DT40 TDP1 no CPT	HT1080-NT tox	HT1080 IDH1KD tx	IL-1B inflam inh
CCc1cc(=O)oc2c3c(cc(OCC(=O)NCCCOC)c12)OC(C)(C)CC3	-6%	u	5%	-16%	-12%	-13
Cc1cc(C)nc(/N=C(\N)Nc2cc([N+](=O)[O-])ccc2C)n1	-1%	u	-21%	9%	12%	x
CCc1ccc2[nH]c(=O)c(CN(Cc3ccccc3)Cc3nnnn3Cc3ccco3)cc2c1	u	u	16µM*	-23%	u	-54*
COc1ccc(-c2nc3ccccc3c(=O)n2CCOc2ccc(C)cc2C)cc1	-2%	-10%	-24%	5%	9%	13
CCN(CC)C(=O)c1ccc2nc([C@@H]3O[C@H](CO)[C@H](O)[C@H](O)[C@H]3O)[nH]c2c1	x	-1%	-10%	15%	12%	20
Cc1cc(C)c(NC(=O)Cn2nnc(-c3nc(-c4ccccc4)no3)c2N)c(C)c1	x	0%	-2%	x	x	x
COc1ccc(N2CCN(Cc3nc4c(c(=O)[nH]c(=O)n4C)n3CCCc3ccccc3)CC2)cc1	8.9µM*	-3%	-10%	u	-22%	-21
COc1ccccc1NC(=O)Nc1nc(CC(=O)NCc2c(F)cccc2F)cs1	u	u	21µM*	11%	8%	-11
COCCN(C(=O)COC(=O)c1ccc(C=O)cc1)c1c(N)n(Cc2ccccc2)c(=O)[nH]c1=O	15%	0%	-12%	8%	-4%	-7
Cc1ccc2c(c1)C(=O)C(=O)N2Cc1ccc(Br)cc1	u	0.92µM*	0.65µM*	u	23µM*	54
COc1ccc(-n2c(=O)c(-c3cn(C)c4ccccc34)nc3cnc(N4CCOCC4)nc32)cc1	x	-4%	12%	x	x	x
CCOC(=O)Cc1cc(-c2ccc(F)cc2)nc2ccc3ccccc3c12	12%	u	29µM*	-6%	-6%	12
O=C(CN1C(=O)C2CC=CCC2C1=O)Nc1ccc(F)cc1F (stereo not drawn)	18%	3%	17%	-1%	-1%	0

Source: PubChem
